High-throughput results as filed in PubChem BioAssay.
Hits are enriched below; roughly 2.5% of the tested compounds scored in any of these assays.
Lassa entry inh: inhibitors of Lassa virus binding or cell entry; AID 540256; Lassa virus pseudotype entry inhibition, cell reporter; Potency, µM (titrated, usually from 37.9 µM), for inactives: top-dose activity change, negative = inhibition, hits mostly inhibitors; 300,000 tested, 1.2% active; calls by dose curve; tested in HEK293 cells; note: nearly all actives have a fitted effect of over 50% in size
Marburg entry inh: blocks Marburg virus binding to or entry into cells; Marburg virus pseudotyped entry inhibition, cell reporter; Potency, µM (highest dose often 37.8 µM), without a hit: at the highest dose activity change, negative = inhibition, hits mostly inhibitors; 300,000 tested, 1.8% active; calls by dose curve; tested in HEK293 cells
VACV Venus inh: inhibitors of vaccinia virus (Venus reporter). Vaccinia virus Venus reporter expression, fluorescence. Potency, µM (highest dose often 36.5 µM), for inactives: at the top dose activity change, negative = inhibition, actives largely listed as inhibitors. 330,000 tested, 0.46% active; calls by dose curve; tested in A549 cells; note: nearly all actives have a fitted effect of over 30% in size
VACV mCherry inh: inhibitors of vaccinia virus infection (mCherry reporter signal) | Vaccinia virus mCherry reporter infection, fluorescence | Potency, µM (doses to about 36.5 µM), for the others: at the highest dose activity change, negative = inhibition, most hits filed as inhibitors | 310,000 tested, 0.63% active | AID 720579; calls by dose curve; tested in A549 cells; note: nearly all actives have a fitted effect of over 35% in size
Starred values were filed as active, the others as inactive; i = inactive; ? = inconclusive; . = not tested or not shown; ! = not confirmed by another sample; [ ] = another dose, or the depositor's remark. % is set by controls: 0 for no effect and ±100 for the full control effect; potency is the fitted concentration of half-maximal effect.

SMILES	Lassa entry inh	Marburg entry inh	VACV Venus inh	VACV mCherry inh
COc1ccc(NS(=O)(=O)c2ccc3nc(COc4ccc5ccccc5c4)[nH]c3c2)cc1	?	?	28µM*	?
Cc1cc(C2CCCCC2)n(O)c(=O)c1	.	.	?	4.5µM*
C=CCC[C@H](Cc1ccc(F)cc1)C(=O)OC[C@H](Cc1c[nH]c2ccccc12)NC(=O)[C@@H](CC=C)CC(=O)N[C@H](CO)Cc1ccccc1	.	.	11µM*	-29%
COc1cccc(CO[C@H]2C=C[C@@H](c3ccccc3)O[C@H]2COC(C)=O)c1	.	8%[14.2 µM]	.	.
COc1cc(NC(=O)c2cc(-c3cccnc3)nc3ccc(Br)cc23)cc(OC)c1	11µM*	?	-12%	-2%
Cc1cc(O)cc2c(=O)c3ccccc3sc12	4%	-1%[46.1 µM]	-9%	-17%
Cc1ccnc(NC(c2ccccc2F)c2ccc3cccnc3c2O)c1 (stereo not drawn)	?	?	?	16µM*
COc1ccccc1N1CCN(C(=O)CSc2ccccc2)CC1	-3%	-5%	-22%	.
O=C(O)CCc1cccc2ccccc12	.	.	-3%	28%
COc1ccccc1/C=C/C(=O)c1c2c(c(C)[nH]c1=O)CCCC2	-46%[14.3 µM]	21µM*	11µM*	?
CCc1c(C)sc(NC(=O)c2cccs2)c1C(=O)OC(C)C	?	9.2µM*	-21%	-27%
COc1ccc(CN2CCCC(n3cc(C(=O)N4CCCCC4)nn3)C2)c(OC)c1C (stereo not drawn)	.	.	7%	-7%
Cc1c(C(=O)N2CC3CCC2C3)sc2ncnc(NCCc3ccccn3)c12 (stereo not drawn)	.	.	-8%	-13%
Nc1cc(Cl)c2nonc2c1[N+](=O)[O-]	?	?	10µM*	10µM*
CCOc1ccc(NC(=O)Nc2cc(OCC(F)(F)F)cc(OCC(F)(F)F)c2)cc1	?	?	-23%	i
Cc1ccccc1C(=O)N1CCc2c(cnc(C)c2CNC(=O)CN2CCCCC2)C1	.	.	-4%	-19%
CN(CC(=O)NC(=O)NCc1ccccc1)Cc1ccc(Cl)cc1	?	3%	-15%	-14%
COc1ccccc1NC(C)C(=O)c1c[nH]c2ccccc12 (stereo not drawn)	.	.	-10%	i
Cc1ccc(S(=O)(=O)N2CCC(=O)N(C(COCc3ccc(Cl)c(Cl)c3)Cc3ccccc3)CC2)cc1 (stereo not drawn)	-4%	-19%	-27%	-22%
C/C(=N\NC(=O)c1nnn(-c2nonc2N)c1-c1ccccc1)c1ccccc1O	?	?	?	2µM*
O=C(CN1C(=O)c2ccccc2S1(=O)=O)c1ccc2c(c1)OCCCO2	?	?	-7%[7.34 µM]	-3%[7.34 µM]
O=c1oc2ccccc2cc1-c1cn2cc(Cc3ccc(Cl)cc3)sc2n1	?	-23%[46.1 µM]	-22%	-26%
OC1(c2cccc(C(F)(F)F)c2)CCN(c2ncnc3c2[nH]c2ccc(F)cc23)CC1	14µM*	4µM*	11µM*	.
COc1ccc2c(c1)C13CCCC[C@@H]1C(C2)N(C)CC3 (stereo partly drawn)	.	.	-19%	-19%
CCOc1ccc2nc(NC(=O)c3ccccc3)sc2c1	-1%[46.1 µM]	.	-7%	-6%
SMILES	Lassa entry inh	Marburg entry inh	VACV Venus inh	VACV mCherry inh
O=C(OCc1ccccc1F)c1ccc2c(c1)-c1ccccc1C2=O	2.1µM*	14%	.	.
Cc1ccc(C)c(OCC(=O)N(Cc2ccccc2)c2c(N)n(Cc3ccccc3)c(=O)[nH]c2=O)c1	-27%	2%	?	28µM*
CCOC(=O)C1CCN(c2cc3c(cc2NC(=O)c2ccccc2F)n(C)c(=O)n3C)CC1	-12%[46.1 µM]	-13%[46.1 µM]	-6%	i
O=C(c1ccc(Cl)cc1)N(c1ccccn1)C1CCCCC1	-2%	9%[46.1 µM]	-6%	-1%
CC(=O)Oc1c(/C=C(\C#N)C(N)=O)[nH]c2ccccc12	16µM*	?	.	.
CCCCCc1cc(=O)oc2c(C(CCN3CCCC3)c3cc(OC)c(OC)c(OC)c3)c(OC)cc(OC)c12 (stereo not drawn)	.	.	16µM*	14µM*
COCc1[nH]nc2c1[C@@H](c1ccnc3ccccc13)C(C#N)=C(N)O2	.	-15%	.	.
COCCn1c(-c2ccc(OC(F)(F)C(F)C(F)(F)F)cc2)nc2c1c(=O)[nH]c(=O)n2CC(C)C (stereo not drawn)	2.8µM*	-5%	-28%	.
Cc1ccc(C(=O)NNC(=O)c2ccccc2OCc2c(C)noc2C)cc1	6%	3.5µM*	-1%	-7%
Cc1cc(N/N=C/c2ccc(O)cc2O)nc(-c2ccccc2O)n1	?	?	6.3µM*	2.8µM*
O=C(Nc1ccc(OCC(F)(F)C(F)F)c(C(F)(F)F)c1)c1ccc(Cl)cc1	?	16µM*	?	?
CCN(CC)c1ccc2c(cc1=O)[C@@H](NC)CCc1cc(OC)c(OC)c(OC)c1-2	1.1µM*	4µM*	-17%	?
CCOC(=O)N1CCC(NS(=O)(=O)c2cc3c(cc2Cl)NC(=O)CO3)CC1	1.8µM*	-27%[46.1 µM]	?	-13%
CC(C)CN1C(=O)N(C)C(=O)C2N=CN=C21 (stereo not drawn)	.	23%	.	.
Cc1ccc(NC(=O)Nc2ccc3c(c2)nc(C)n3C)cc1	?	11µM*	-24%	i
Cc1ccnc(N2C(=O)c3cccc4c([N+](=O)[O-])ccc(c34)C2=O)c1	?	21µM*	-5%	-8%
CCOc1ccccc1C1CC(=O)Nc2cc3c(cc21)OCO3 (stereo not drawn)	11%	0%	.	.
Cc1ccc(C(C)C)c(OCCCN2C(=O)NC(C)(C)C2=O)c1	12µM*	?	.	.
CC(C)(C)c1cc[n+](C2=C([O-])c3ccccc3C(=O)/C2=N\S(=O)(=O)c2cccs2)cc1	?	10µM*	?	?
O=C(NCC1Cc2cccc(-c3cccnc3)c2O1)c1cc(-c2ccccc2)n[nH]1 (stereo not drawn)	.	.	-16%	i
CNc1oc(-c2ccccc2Cl)nc1P(=O)(c1ccccc1)c1ccccc1	?	?	-24%	-3%
COc1ccc(C(=O)n2c(N)nc3ccccc32)cc1OC	-1%	-17%	-13%	i
C[n+]1cn(CC(O)COCc2ccccc2)c2ccccc21 (stereo not drawn)	11%	4%	-20%	-28%
CN(C)CCCn1c(SCC(=O)N2c3ccccc3Sc3ccccc32)nc2ccccc2c1=O	?	?	14µM*	?
CCN(CC)CC1C(=O)N(c2ccc(OC)cc2)C1c1ccccc1 (stereo not drawn)	?	8.9µM*	-7%	-5%
SMILES	Lassa entry inh	Marburg entry inh	VACV Venus inh	VACV mCherry inh
CCCNC(=O)c1cc(-c2ccc(OC)cc2)on1	?	10µM*	.	.
Cc1ccc(O)c(NC(=O)c2cc(-c3ccc(F)cc3)on2)c1	13%[46.1 µM]	?	-3%	?
O=C(CSc1nc2ccccc2c(=O)n1-c1ccccc1)N1CCC1	.	.	-3%	-3%
O=C(CC(C(=O)O)n1ccnc1)c1ccc(Cl)cc1 (stereo not drawn)	.	.	-8%	-17%
CCOCCCNC(=O)C(c1ccc(C)cc1)N(Cc1cccs1)C(=O)c1ccccc1O (stereo not drawn)	11µM*	?	-19%	-12%
Cc1ccc2[nH]c3c(NCc4ccco4)ncnc3c2c1	-28%	10µM*	?	?
